According to PubChem BioAssay:
Values without a mark were called inactive. Entries that show only a call come without a potency. For some assays here: Potency and affinity values are given separately. Calls of active or inactive are those of the source. Unless noted, the rule behind the calls is not given here.

What was measured:
[1] = antimalarial activity against Dd2 strain (AID 2302;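 active = growth inhibition above 50% at the single 2 µM test dose, taken to imply half-maximal potency below 2 µM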); conditions: P. falciparum Dd2 in RBCs, LDH growth readout, 72 h; at 2 µM; hits give high values
[2] = HepG2 cytotoxicity, primary screen, cytotoxicity control for P. falciparum antimalarial project, cell-based, ATP luminescence (AID 2303;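 active = inhibition above 50%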); conditions: HepG2 viability, 24-48 h, at 10 µM, hits give high values
[3] = biological target: L-lactate dehydrogenase (Plasmodium falciparum (isolate CDC / Honduras)) (UniProt Q27743); assay: PfLDH activity inhibition – cell lysate, 3D7 strain, counter-screen for P. falciparum growth inhibition project (AID 2304); conditions: P. falciparum 3D7 crude extract, LDH APAD/NBT absorbance; at 2 µM; hits give high values
[4] = inhibition of 3D7 malaria parasite growth – strain 3D7 (AID 2306); conditions: P. falciparum 3D7 erythrocytic growth, LDH absorbance, 72 h; at 2 µM; hits give high values
[5] = biological target: Calcium-dependent protein kinase 1 (Plasmodium falciparum (isolate 3D7)) (UniProt P62344); assay: PfCDPK1 kinase inhibitors, biochemical, TCAMS library (AID 1159585; cut-off not given, nearly all actives have IC50 up to about 0.98 µM;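 note: inhibitors leave more ATP so luminescence rises with inhibition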); conditions: recombinant PfCDPK1, Kinase-Glo ATP depletion luminescence
[6] = biological target: Plasmodium falciparum protein kinase 6 (PK6, PF3D7_1337100) (UniProt Q8IDW1); assay: PfPK6 kinase inhibitors, biochemical, TCAMS library (AID 1159586); conditions: recombinant PfPK6, Kinase-Glo ATP depletion luminescence
[7] = biological target: Protein kinase 7 (PK7), Plasmodium falciparum 3D7 (PF3D7_0213400) (UniProt Q7YTF7); assay: inhibition of Plasmodium PK7 catalytic activity – biochemical, TCAMS antimalarial set, Kinase-Glo luminescence (AID 1159587); conditions: recombinant PfPK7, Kinase-Glo ATP depletion luminescence
[8] = biological target: Calcium-dependent protein kinase 4 (Plasmodium falciparum (isolate 3D7)) (UniProt Q8IBS5); assay: PfCDPK4 kinase inhibitors, biochemical, TCAMS library (AID 1159588; cut-off not given, nearly all actives have IC50 up to about 0.91 µM); conditions: recombinant PfCDPK4, Kinase-Glo ATP depletion luminescence
Calcium-dependent protein kinase 4 (Plasmodium falciparum (isolate 3D7)), sequence (Q8IBS5 whole entry, looked up): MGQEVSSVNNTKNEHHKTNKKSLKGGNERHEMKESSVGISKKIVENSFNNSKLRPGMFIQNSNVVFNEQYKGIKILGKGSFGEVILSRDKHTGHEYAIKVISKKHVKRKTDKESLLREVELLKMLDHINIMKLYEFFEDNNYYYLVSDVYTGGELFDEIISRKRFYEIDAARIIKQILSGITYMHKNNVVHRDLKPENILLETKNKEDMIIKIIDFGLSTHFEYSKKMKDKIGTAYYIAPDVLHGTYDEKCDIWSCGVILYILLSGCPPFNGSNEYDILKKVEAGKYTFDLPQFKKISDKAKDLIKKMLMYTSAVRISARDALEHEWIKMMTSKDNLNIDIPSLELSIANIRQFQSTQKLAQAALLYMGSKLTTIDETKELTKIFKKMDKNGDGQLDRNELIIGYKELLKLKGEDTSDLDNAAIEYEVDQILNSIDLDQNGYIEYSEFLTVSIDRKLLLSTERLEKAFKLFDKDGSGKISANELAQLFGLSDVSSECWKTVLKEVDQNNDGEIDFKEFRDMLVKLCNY

L-lactate dehydrogenase (Plasmodium falciparum (isolate CDC / Honduras)), sequence (Q27743 whole entry, looked up): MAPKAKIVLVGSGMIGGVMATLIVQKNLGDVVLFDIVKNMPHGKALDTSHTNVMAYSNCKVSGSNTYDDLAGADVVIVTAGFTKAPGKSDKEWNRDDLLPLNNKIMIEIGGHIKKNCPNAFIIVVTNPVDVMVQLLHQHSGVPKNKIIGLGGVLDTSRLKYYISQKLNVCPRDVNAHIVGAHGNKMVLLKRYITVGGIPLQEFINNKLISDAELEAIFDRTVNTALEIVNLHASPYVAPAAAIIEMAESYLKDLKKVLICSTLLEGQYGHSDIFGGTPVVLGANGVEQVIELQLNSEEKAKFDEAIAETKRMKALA
Calcium-dependent protein kinase 1 (Plasmodium falciparum (isolate 3D7)), sequence (P62344 whole entry, looked up): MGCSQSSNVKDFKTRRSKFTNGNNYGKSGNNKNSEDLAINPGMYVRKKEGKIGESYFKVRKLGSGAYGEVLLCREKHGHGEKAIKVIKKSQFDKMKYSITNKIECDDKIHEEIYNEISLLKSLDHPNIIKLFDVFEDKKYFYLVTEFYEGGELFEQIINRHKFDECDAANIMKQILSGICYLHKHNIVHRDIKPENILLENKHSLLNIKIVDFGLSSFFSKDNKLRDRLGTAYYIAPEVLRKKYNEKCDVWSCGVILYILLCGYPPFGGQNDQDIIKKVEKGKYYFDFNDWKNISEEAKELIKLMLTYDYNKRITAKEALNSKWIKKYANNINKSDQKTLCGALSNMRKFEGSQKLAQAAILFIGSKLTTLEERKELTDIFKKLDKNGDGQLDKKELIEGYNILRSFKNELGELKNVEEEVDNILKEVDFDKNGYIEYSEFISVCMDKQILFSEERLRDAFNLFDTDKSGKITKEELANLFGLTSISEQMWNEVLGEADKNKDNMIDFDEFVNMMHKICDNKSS
Protein kinase 7 (PK7), Plasmodium falciparum 3D7 (PF3D7_0213400), sequence (Q7YTF7 1-343): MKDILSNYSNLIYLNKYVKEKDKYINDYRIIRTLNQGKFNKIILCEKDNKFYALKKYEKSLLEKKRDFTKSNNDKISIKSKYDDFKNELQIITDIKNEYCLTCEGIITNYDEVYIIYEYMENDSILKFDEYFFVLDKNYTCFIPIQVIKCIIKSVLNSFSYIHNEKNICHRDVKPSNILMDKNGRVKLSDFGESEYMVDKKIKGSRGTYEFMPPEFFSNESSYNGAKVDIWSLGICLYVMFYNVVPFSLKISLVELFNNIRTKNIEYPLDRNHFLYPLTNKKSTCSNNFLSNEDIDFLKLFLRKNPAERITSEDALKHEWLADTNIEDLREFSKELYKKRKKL
Plasmodium falciparum protein kinase 6 (PK6, PF3D7_1337100), sequence (Q8IDW1 1-305): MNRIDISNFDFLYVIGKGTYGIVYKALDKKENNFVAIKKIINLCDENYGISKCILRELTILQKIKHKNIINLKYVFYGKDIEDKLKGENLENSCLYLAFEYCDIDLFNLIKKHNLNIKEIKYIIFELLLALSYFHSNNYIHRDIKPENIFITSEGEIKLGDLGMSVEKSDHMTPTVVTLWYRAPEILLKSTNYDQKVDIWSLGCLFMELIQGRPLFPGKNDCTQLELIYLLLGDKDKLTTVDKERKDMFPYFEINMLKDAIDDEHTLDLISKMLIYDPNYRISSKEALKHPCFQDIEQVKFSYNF

Row | SMILES | growth inhibition [1] | inhibition [2] | inhibition [3] [%] | growth inhibition [4] | outcome [5] | outcome [6] | outcome [7] | outcome [8]
1 | COc1cc2nc(N3CCC(CNC(=O)c4ccc(C(C)=O)cc4)CC3)nc(N)c2cc1OC | 15% | 10% | 1 | 96% (active) | inactive | inactive | inactive | inactive
2 | CC(C)Oc1ccc(C=CC(=O)Nc2noc3ccccc23)cc1 | 95% (active) | 2% | 4 | 96% (active) | inactive | inactive | inactive | inactive
3 | O=C1CCCN1CCCNCc1cccc(-c2ccc(-c3nc4ccccc4[nH]3)s2)c1 | 0% | -6% | -3 | 97% (active) | inactive | inactive | inactive | inactive
4 | Cc1cc(NC(=O)CCN2CCN(c3cccc(Cl)c3Cl)CC2)ccc1N1CCN(C(C)C)CC1 | 8% | 82% (active) | 7 | 99% (active) | inactive | inactive | inactive | inactive
5 | Cc1cc(NCCC(=O)NCCOc2ccccc2)nc(NCCOc2ccccc2)n1 | 20% | 8% | 0 | 92% (active) | inactive | inactive | inactive | inactive
6 | CCN(CC)CCOC(=O)c1ccc(NC(=O)c2cc(-c3ccc(C)cc3)nc3ccccc23)cc1 | 12% | 22% | -4 | 97% (active) | inactive | inactive | inactive | inactive
7 | COc1cccc(CNC[C@@H](O)[C@H](Cc2ccccc2)NC(=O)c2cc3c4c(c2)c(C(C)C)cn4CCS(=O)(=O)N3C)c1 | 98% (active) | 21% | -6 | 98% (active) | inactive | inactive | inactive | inactive
8 | CC(NC(=O)c1ccc(O)c(-c2ccc(Cl)c(Cl)c2)c1)C(=O)NCCN1CCOCC1 (stereo not given) | 7% | 2% | -3 | 87% (active) | inactive | inactive | inactive | inactive
9 | C=CCc1cc(Br)ccc1OCCCOc1c(C)nc(N)nc1N | 96% (active) | 56% (active) | -3 | 94% (active) | inactive | inactive | inactive | inactive
10 | COc1ccc2ncc(C#N)c(CCN3CCC(NCc4ccc5c(c4)OCCO5)CC3)c2c1 | 31% | 12% | -4 | 96% (active) | inactive | inactive | inactive | inactive
11 | Cc1ccc(Nc2nc3cc(Nc4ccnc(Nc5ccc(CS(C)(=O)=O)cc5)n4)ccc3o2)cc1 | 66% (active) | 54% (active) | 2 | 99% (active) | inactive | inactive | inactive | inactive
12 | Cc1cc(N[C@@H](CC(C)C)C(=O)NC2CCCC2)nc(NCC2CCCCC2)n1 | 88% (active) | 8% | 0 | 101% (active) | inactive | inactive | inactive | inactive
13 | COc1cc(OC)cc(-c2nn(-c3ccc([N+](=O)[O-])cc3Cl)c(=S)n2CC2CCCO2)c1 (stereo not given) | 98% (active) | 5% | 0 | 98% (active) | inactive | inactive | inactive | inactive
14 | CCNc1cc(C(=O)N[C@@H](Cc2ccccc2)[C@H](O)CNCCc2cc(OC)cc(OC)c2)cc(N2CCCCS2(=O)=O)c1 | 28% | 3% | 0 | 89% (active) | inactive | inactive | inactive | inactive
15 | Cc1ccc(O)cc1Nc1ccnc2cc(-c3csc(CNCCN4CCOCC4)n3)ccc12 | 99% (active) | 6% | -3 | 101% (active) | inactive | inactive | inactive | inactive
16 | COc1ccc(NC(=O)c2ccc(Br)c(C)c2)cc1N1CCN(Cc2ccccc2)CC1 | 3% | -2% | 0 | 95% (active) | inactive | inactive | inactive | inactive
17 | COc1ccc(CNCc2ccccc2)cc1-c1ccc(S(=O)(=O)NCCN2CCCC2)s1 | 62% (active) | 32% | 0 | 101% (active) | inactive | inactive | inactive | inactive
18 | CCOC(=O)CNC(=O)c1cc(=O)c2ccccc2o1 | -4% | 22% | -4 | 99% (active) | inactive | inactive | inactive | inactive
19 | CCS[C@@H]1O[C@H](COC(=O)c2ccccc2)[C@H](OC(=O)c2ccccc2)[C@H](OC(=O)c2ccccc2)[C@H]1OC(=O)c1ccccc1 | 52% (active) | 4% | 5 | 98% (active) | inactive | inactive | inactive | inactive
20 | CCC1CN2CCc3c([nH]c4ccc(OC)cc34)[C@@H]2C[C@@H]1CC1NCCc2cc(OC)c(OC)cc21 (stereo not given in full) | 21% | 17% | -2 | 100% (active) | inactive | inactive | inactive | inactive

Row | SMILES | growth inhibition [1] | inhibition [2] | inhibition [3] [%] | growth inhibition [4] | outcome [5] | outcome [6] | outcome [7] | outcome [8]
21 | CC(C)(C)c1ccc(-c2cc3c(ccc4nc(N)nc(N)c43)[nH]2)cc1 | 100% (active) | 100% (active) | 5 | 101% (active) | inactive | inactive | inactive | inactive
22 | Cc1ccc(-n2c(Cc3cccc4ccccc34)nnc2SCCC#N)c(C)c1 | 98% (active) | 0% | -7 | 95% (active) | inactive | inactive | inactive | inactive
23 | O=[N+]([O-])c1ccc2c(c1)c1ccccc1n2Cc1ccccc1O | 84% (active) | -2% | 0 | 93% (active) | inactive | inactive | inactive | inactive
24 | C=C(C)C1CC=C(CN2CCC(N3CCc4cc(NC(=O)c5cc(C)on5)ccc43)C2)CC1 (stereo not given) | 95% (active) | 26% | 0 | 90% (active) | inactive | inactive | inactive | inactive
25 | O=C1OC(c2ccccc2)(c2ccccn2)CN1C1CCN(Cc2cccn2-c2ccc(Cl)cc2)CC1 (stereo not given) | 98% (active) | 21% | -5 | 99% (active) | inactive | inactive | inactive | inactive
26 | COc1ccc(CNC2CCN(C)CC2)cc1-c1ccc(S(=O)(=O)NC2CCC2)c(F)c1 | 97% (active) | 96% (active) | 7 | 101% (active) | inactive | inactive | inactive | inactive
27 | COc1ccc2nccc([C@@H](O)CN3CCC(NCc4cc5cc(C)ccc5s4)CC3)c2c1 | 74% (active) | 13% | 3 | 92% (active) | inactive | inactive | inactive | inactive
28 | COc1cc(NC(=O)/C=C/c2cc3ccccc3n2C)ccc1OCCN(C(C)C)C(C)C | 68% (active) | 16% | 4 | 99% (active) | inactive | inactive | inactive | inactive
29 | O=C(Nc1ccc2ccccc2n1)c1ccccc1-c1ccccc1 | 83% (active) | 14% | 0 | 90% (active) | inactive | inactive | inactive | inactive
30 | Nc1nc(N)c2cc(Sc3ccc4ccccc4c3)ccc2n1 | 92% (active) | 66% (active) | 0 | 95% (active) | inactive | inactive | inactive | inactive
31 | COc1ccc(CN(C)CCCCc2ccc(NC(=O)COc3cccc4sc5ccccc5c(=O)c34)cc2)cc1OC | 84% (active) | 26% | -1 | 100% (active) | inactive | inactive | inactive | inactive
32 | O=C(NC1CC1)c1cnc(N2CCC(OCc3ccccc3)CC2)c(Cl)c1 | 71% (active) | -5% | -2 | 90% (active) | inactive | inactive | inactive | inactive
33 | Oc1ccc2ncnc(Nc3ccc(OCc4cccc(F)c4)c(Cl)c3)c2c1 | 30% | 24% | 2 | 100% (active) | inactive | inactive | inactive | inactive
34 | CCCCc1ccc(C(=O)Nc2ccc3nc(N4CCN(CC)CC4)cc(C)c3c2)cc1 | 13% | 32% | 4 | 91% (active) | inactive | inactive | inactive | inactive
35 | COc1ccc(N2CCN(CCc3ccc(NC(=O)c4ccc([N+](=O)[O-])cc4)cc3)CC2)c(OC)c1 | 0% | 45% | 1 | 83% (active) | inactive | inactive | inactive | inactive
36 | c1cncc(Oc2ccc(Nc3ccnc4cc(-c5cccc(CN6CCOCC6)c5)ccc34)cc2)c1 | 100% (active) | 14% | 5 | 101% (active) | inactive | inactive | inactive | inactive
37 | CCNc1cc(C(=O)N[C@@H](Cc2ccccc2)[C@H](O)CNC2CCC(F)(F)CC2)c(F)c(N2CCCCS2(=O)=O)c1 | 97% (active) | -5% | -1 | 100% (active) | inactive | inactive | inactive | inactive
38 | CCCCc1cc(NC2CCN(C)CC2)nc(Nc2ccccc2)n1 | 29% | 7% | -2 | 103% (active) | inactive | inactive | inactive | inactive
39 | CC(C)C[C@H](NC(=O)c1ccc(OCCN2CCOCC2)cc1)C(=O)NC(/C=N/N1CCCC1=O)C(C)C (stereo not given in full) | 81% (active) | 3% | -2 | 90% (active) | inactive | inactive | inactive | inactive
40 | O=C(Nc1cccc(-c2ccc(-c3nc4ccc(F)cc4[nH]3)s2)c1)c1cccnc1 | 72% (active) | 46% | -5 | 100% (active) | inactive | inactive | inactive | inactive
